Measured values as given in PubChem BioAssay (EPA / NIEHS).
“And” between values parts separate entries of the source, which are not always exact repeats. Equal values may be shown once. Inconclusive results are not listed. The source holds several records for some structures; these can differ, active in one and inactive in another. The source made the active and inactive calls. How the source made its calls, unless noted: active means hit-call score of the fitted dose curve at least 0.9, where 1 is the maximum; inconclusive means response in the unintended direction; inactive means score below 0.9.

How the values were obtained:
[1] = read-out: glucuronosyltransferase (UGT1A1), UGT1A1 (gene 54658); assay: CLD_UGT1A1_48hr: CellzDirect (CLD) Gene Expression Assay for glucuronosyltransferase (UGT1A1) at 48 hours (AID 2283709);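 further: actives increase expression relative to DMSO so potency refers to induction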
Method in brief: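 Human primary hepatocytes dosed daily for two days (0.2% DMSO vehicle), harvested at 48 h. UGT1A1 mRNA induction measured by quantitative nuclease protection assay with chemiluminescence; gain of signal versus DMSO; cytotoxicity flagged from morphology.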

[2] = STM_H9_OrnithineISnorm_perc: Stemina devTOX quickPredict H9 human embryonic stem cell (hESC)-based Assay for Ornithine (ORN) Metabolite Biomarker, Normalized (AID 2283712; active means hit-call score of the fitted dose curve at least 0.9, where 1 is the maximum; inactive means score below 0.9;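 further: ornithine released into spent medium during last day measured by mass spectrometry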)
Method in brief: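 Undifferentiated H9 hESCs exposed 72 h with daily media and compound renewal; final 24-h conditioned medium analysed by UPLC-HRMS. Ornithine peak area normalised to spiked C13 standard and to median 0.1% DMSO control; viability by CellTiter-Fluor.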

[3] = STM_H9_CystineISnorm_perc: Stemina devTOX quickPredict H9 human embryonic stem cell (hESC)-based Assay for Cystine (CYSS) Metabolite Biomarker, Normalized (AID 2283713; active means hit-call score of the fitted dose curve at least 0.9, where 1 is the maximum; inactive means score below 0.9)
Method in brief: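 Undifferentiated H9 hESCs exposed 72 h, compound and media replaced every 24 h; final 24-h media analysed by UPLC-HRMS. Cystine normalized to C13 spike-in standard and median 0.1% DMSO control.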

[4] = STM_H9_OrnCyssISnorm_ratio: Stemina devTOX quickPredict H9 human embryonic stem cell (hESC)-based Assay for Ornithine (ORN):Cystine (CYSS) Ratio (AID 2283714)
Method in brief: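 Steps: H9 hESCs in pluripotent state dosed 72h, medium plus compound renewed every 24h; conditioned medium from the final 24h deproteinized in 40% acetonitrile; ORN and CYSS quantified by UPLC-HRMS with C13 spike-ins; ratio relative to vehicle.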

[5] = Tanguay_ZF_120hpf_ActivityScore_legacy: (Legacy) Oregon State University Tanguay Lab 120 Hour Post-fertilization zebrafish Assay Score for Activity (AID 2283742);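 on AC50: dechorionated Tropical 5D wild-type zebrafish embryos held singly per well; static exposure from 6 hpf until 120 hpf at 28 °C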
Method in brief: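 Embryos are staged, enzymatically dechorionated at 4 hpf, placed individually at 6 hpf, then held in test chemical (0.64% DMSO) at 28C until 120 hpf. Mortality and malformations are scored by brightfield, with non-mortality endpoints skipped for dead embryos.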

[6] = read-out: organic anion transporter (SLCO1B1), SLCO1B1 (gene 10599); assay: CLD_SLCO1B1_48hr: CellzDirect (CLD) Gene Expression Assay for organic anion transporter (SLCO1B1) at 48 hours (AID 2283707)
Method in brief: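 Primary human hepatocytes from two donor preparations dosed daily for two days with multiple concentrations, 0.2% DMSO vehicle. SLCO1B1 mRNA at 48 h by quantitative nuclease protection assay, chemiluminescence; gain-of-signal fitted versus DMSO.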

[7] = system: Thyroperoxidase (TPO), gene 445522; assay: CCTE_Simmons_GUA_TPO: CCTE's Guaiacol Assay for Thyroperoxidase (TPO) Inhibition, Simmons Lab (AID 2283750)
Method in brief: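 Porcine thyroid microsomes (25 ug) in 200mM potassium phosphate, preincubated 30 s at 37C with compound (8 concentrations, 5 nM–87.5 uM) and 35mM guaiacol; 1mM H2O2 starts reaction. Absorbance change at 450nm over first 80 s; loss of signal versus DMSO, three replicates.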

[8] = ArunA_CellTiter_hNC: Viability Assessment in the ArunA Biomedical's Oris Neural Crest (hNC) Cell Migration Assay (AID 2283752)
Experimental: ArunA_CellTiter_hNC is a cell-based, single-readout assay that uses human H9-derived embryonic neural crest stem cells (hNC). Measurements were taken 72 hours after chemical dosing in a 96-well plate.ArunA_CellTiter_hNC is an assay component measured from the ArunA_CellTiter_hNC assay. It is designed to make measurements of viability, a form of viability reporter, as detected with fluorescence intensity signals by HCS Fluorescent Imaging technology. Data from the assay component ArunA_CellTiter_hNC was analyzed at the endpoint, ArunA_CellTiter_hNC, in the positive analysis fitting direction relative to DMSO as the negative control and baseline of activity. […]
To assess the hNP and hNC migration and cell titer endpoints, 60,000 cells per well were plated onto Matrigel in basal growth medium with LIF and bFGF in a 96-well plate format. […] Cell viability in the detection zone was quantitated using a Flexstation3 microplate reader (ex494 nm/em 517 nm). Corresponding cell titer endpoints were assessed for the hNP and hNC cells using the Promega CellTiter Aqueous One Solution Cell Proliferation Assay (Cat no. G3581; CellTiter 96). Finally, to gain insight into the mechanisms by which cells migrate into the detection zone, Ki-67 expression was quantified for 10 additional chemicals in the hNP and hNC systems. […]

[9] = ArunA_CellTiter_hNP: Viability Assessment in the ArunA Biomedical's Oris Neural Crest (hNC) Cell Migration Assay (AID 2283753)
Method in brief: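 H9-derived hNP1 neuroprogenitors, 60,000/well on Matrigel, cultured 16 h, then 72 h chemical exposure in test medium. Cell titer via CellTiter Aqueous One; positive-direction fit vs DMSO.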

CCC(C)(NC(=O)c1cc(Cl)c(C)c(Cl)c1)C(=O)CCl (configuration not stated)
outcome [1]: inactive | AC50 [2]: 19.6 µM (active) | AC50 [3]: 23.9 µM (active) | AC50 [4]: 22.9 µM (active) | outcome [5]: inactive

COP(=S)(OC)Oc1ccc(SC)c(C)c1
outcome [1]: inactive

CCOc1nc(NC)nc(NC(=O)NS(=O)(=O)c2ccccc2C(=O)OC)n1
outcome [6]: inactive | outcome [1]: inactive

COC(=O)c1ccccc1CS(=O)(=O)NC(=O)Nc1nc(OC)cc(OC)n1
outcome [6]: inactive | outcome [1]: inactive

O=C1c2ccccc2C(=O)N1SC(Cl)(Cl)Cl
outcome [6]: inactive | outcome [1]: inactive | outcome [5]: inactive

O=[N+]([O-])c1c(Cl)c(Cl)c(Cl)c(Cl)c1Cl
outcome [6]: inactive | outcome [1]: inactive | outcome [5]: inactive

O=C(NC(=O)c1c(F)cccc1F)Nc1ccc(OC(F)(F)C(F)OC(F)(F)F)c(Cl)c1 (configuration not stated)
outcome [6]: inactive | outcome [1]: inactive | outcome [2]: inactive | outcome [3]: inactive | outcome [5]: inactive

O=S1OCC2C(CO1)C1(Cl)C(Cl)=C(Cl)C2(Cl)C1(Cl)Cl (configuration not stated)
outcome [1]: inactive | AC50 [2]: 36.1 µM (active) | AC50 [3]: 82 µM (active) | AC50 [4]: 77.1 µM (active) | outcome [5]: inactive

COP(=S)(OC)Oc1ccc([N+](=O)[O-])cc1
outcome [6]: inactive | AC50 [1]: 6.74 µM (active) | outcome [5]: inactive | outcome [7]: inactive

Oc1ccc(Cl)cc1Cc1ccccc1
outcome [6]: inactive | outcome [1]: inactive | outcome [2]: inactive | outcome [3]: inactive | outcome [4]: inactive | AC50 [5]: 37.1 µM (active) and 23.4 µM (active) and 22.3 µM (active)

COC(=O)c1ccccc1S(=O)(=O)NC(=O)Nc1nc(C)nc(OC)n1
outcome [1]: inactive

Oc1cc(Cl)ccc1Oc1ccc(Cl)cc1Cl
outcome [6]: inactive | outcome [1]: inactive | AC50 [2]: 86.3 µM (active) | AC50 [3]: 81.2 µM (active) | AC50 [4]: 75.8 µM (active) | AC50 [5]: 41.4 µM (active) and 46.5 µM (active) | outcome [5]: inactive | outcome [8]: inactive | outcome [9]: inactive

CC(C)(C)C(O)/C(=C\c1ccc(Cl)cc1Cl)n1cncn1 (configuration not stated)
outcome [1]: inactive | AC50 [2]: 69.4 µM (active) | AC50 [3]: 79.6 µM (active) | AC50 [4]: 74.4 µM (active) | AC50 [5]: 94.2 µM (active)

O=C(O)C(F)(F)C(F)(F)C(F)(F)C(F)(F)C(F)(F)C(F)(F)C(F)(F)F
outcome [6]: inactive | outcome [1]: inactive | outcome [2]: inactive | outcome [3]: inactive | outcome [5]: inactive

O=C(Nc1ccccc1)Nc1cnns1
AC50 [1]: 9.87 µM (active) | outcome [2]: inactive | AC50 [3]: 58.7 µM (active) | AC50 [4]: 58.3 µM (active) | outcome [5]: inactive

CC(C)OC(=O)Nc1cccc(Cl)c1
outcome [6]: inactive | AC50 [1]: 12.8 µM (active) | outcome [2]: inactive | AC50 [3]: 11.1 µM (active) | AC50 [4]: 11.7 µM (active) | AC50 [5]: 39.2 µM (active)

COC(=O)c1ccccc1S(=O)(=O)NC(=O)N(C)c1nc(C)nc(OC)n1
outcome [1]: inactive

CCS(=O)(=O)c1cccnc1S(=O)(=O)NC(=O)Nc1nc(OC)cc(OC)n1
outcome [6]: inactive | outcome [1]: inactive

CCOC1Oc2ccc(OS(C)(=O)=O)cc2C1(C)C (configuration not stated)
outcome [1]: inactive | AC50 [2]: 86.3 µM (active) | AC50 [3]: 83 µM (active) | AC50 [4]: 84.3 µM (active) | outcome [5]: inactive

COc1cc(OC)nc(NC(=O)NS(=O)(=O)c2cc(NC=O)ccc2C(=O)N(C)C)n1
outcome [6]: inactive | outcome [1]: inactive

O=S(=O)(O)C(F)(F)C(F)(F)C(F)(F)C(F)(F)C(F)(F)C(F)(F)C(F)(F)C(F)(F)F
outcome [6]: inactive | outcome [1]: inactive | outcome [2]: inactive | outcome [3]: inactive | outcome [4]: inactive
